Shown are actives, neighbours in structure and some others; about 1.4% of the full set was active somewhere.
Bcl-xL primary – blocks human Bcl-xL binding to Bim BH3 peptide. Q07817. GST-Bcl-xL / FITC-Bim BH3 peptide fluorescence polarization. inhibition, % at 10.9 µM. 0.7% of 320,000 active;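 active = inhibition above the mean of all tested compounds plus 3 SD, cutoff set per campaign, cut at about 30% in these data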;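 also: inhibitors lower millipolarization by displacing the labeled peptide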
Target sequence (Q07817 whole entry, looked up): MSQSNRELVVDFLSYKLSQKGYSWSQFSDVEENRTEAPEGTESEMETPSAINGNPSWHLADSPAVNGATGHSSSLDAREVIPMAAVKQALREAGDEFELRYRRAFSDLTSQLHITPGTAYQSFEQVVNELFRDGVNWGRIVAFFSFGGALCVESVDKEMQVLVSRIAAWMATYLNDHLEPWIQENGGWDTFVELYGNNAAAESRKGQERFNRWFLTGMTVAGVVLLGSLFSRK
GLD-1 TGE inh – GLD-1-TGE RNA interaction inhibition (C. elegans). Q17339. purified GLD-1 + fluorescein TGE RNA, fluorescence polarization. inhibition, % at 5.96 µM. 0.44% of 320,000 active. AID 2280;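 active = percent inhibition above a per-plate cutoff, the plate mean of test compounds plus 3 SD, cut at about 30% in these data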
EBV gp42 block – inhibitors of Epstein-Barr virus glycoprotein 42 | inhibition, % (tested at 21.74 µM) | AID 1085 | Fluorescence polarization binding assay, mP read-out | Q1HVG2 | 0.42% of 220,000 active; in the data active = inhibition above about 50%
Target sequence (Q1HVG2 whole entry, looked up): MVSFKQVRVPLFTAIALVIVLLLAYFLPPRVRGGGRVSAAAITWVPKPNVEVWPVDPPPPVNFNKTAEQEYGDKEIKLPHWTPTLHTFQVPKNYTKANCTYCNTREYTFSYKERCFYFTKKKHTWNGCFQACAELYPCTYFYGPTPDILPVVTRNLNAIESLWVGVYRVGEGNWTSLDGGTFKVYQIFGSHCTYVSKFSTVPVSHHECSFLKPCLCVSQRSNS
eLon inh – inhibits E. coli Lon protease; purified E. coli Lon protease, fluorescence polarization; inhibition, % at 7.94 µM; 0.42% of 360,000 active; in the data active = inhibition above about 13%, passing the limit was not always enough
MEX-5 binding – C. elegans MEX-5 TCR-2 RNA binding activity; Q9XUB2; MEX-5/FITC-TCR2 RNA binding, fluorescence polarization; stronger effect = lower value; activity score (negative = inhibition of binding), % at 10 µM; 0.38% of 300,000 active; AID 1832;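 active = inhibition past about -25% in most replicates, and total fluorescence under double the plate's negative control median, limit read from the data; inconclusive = replicates evenly split on the limit, or fluorescence at least double controls; inactive = too little inhibition in most replicates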
MCL1-BIM inh – inhibitors of human MCL1 binding to BIM-BH3 peptide; Q07820; GST-MCL1 / FITC-Bim-BH3 fluorescence polarization; inhibition, % at 10.9 µM; 0.68% of 320,000 active;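 active = inhibition above the mean inhibition of all tested compounds plus 3 SD, set per campaign, cut at about 40% in these data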;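 also: higher means more loss of mP so more displacement of Bim peptide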
Bcl-xL conf – Bcl-xL (human) inhibition, MCL1 counter-screen confirmation; shares compounds with MCL1-BIM inh; GST-Bcl-xL / FITC-Bim BH3 peptide FP binding; inhibition, % at 10.9 µM; 54% of 1,700 active; AID 2166;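 active = inhibition above a cutoff equal to the mean inhibition of all tested compounds plus 3 SD, cut at about 30% in these data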
MCL1 BIM confirm – MCL1-BIM-BH3 interaction inhibition, confirmation; shares compounds with MCL1-BIM inh; GST-MCL1 / FITC-Bim-BH3 fluorescence polarization; inhibition, % at 10.9 µM; 61% of 1,700 active; AID 2168;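 active = inhibition above the average of all tested compounds plus 3 SD, cut at about 40% in these data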
GLD-1 TGE cf – confirmation of C. elegans GLD-1 TGE RNA binding inhibitors. shares compounds with GLD-1 TGE inh. GLD-1/FL-TGE RNA fluorescence polarization, biochemical. inhibition, % at 5.96 µM. 10% of 550 active. AID 2459;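 active = average inhibition across triplicates above the hit cutoff set in the primary screen, cut at about 32% in these data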
E coli Lon conf – confirmation of E. coli Lon protease inhibitors; purified E. coli Lon, fluorescence polarization; 31% of 1,400 active; shares compounds with eLon inh; AID 602230; inhibition, % at 7.94 µM; in the data active = inhibition above about 16%
A number is an active result; n = inactive; u = inconclusive; x = no result given; + = active, no number.

SMILES	Bcl-xL primary	GLD-1 TGE inh	EBV gp42 block	eLon inh	MEX-5 binding	MCL1-BIM inh	Bcl-xL conf	MCL1 BIM confirm	GLD-1 TGE cf	E coli Lon conf
COc1ccc2noc3c2c1C(=O)c1ccccc1-3	116	91	x	+	u	117	110	121	x	116
COc1ccc(C)cc1Nc1n[n+](C)c(-c2ccc(O)cc2O)s1	n	n	x	n	n	n	x	x	x	x
NC(=O)C[n+]1cccc2ccccc21	185	n	n	57	-36	+	101	124	x	40
COc1c(O)cccc1[C@H](O)C1CCN(CCc2ccc(F)cc2)CC1	50	66	x	71	-39	56	56	60	x	n
CCOc1cc(-c2ccc(N)c(OCC)c2)ccc1N	148	127	145	52	x	174	134	183	x	98
COC(=O)C1=C(C)NC(C)=C(C(=O)OCC2CCCO2)C1c1ccc(Cl)c([N+](=O)[O-])c1 (centres undefined)	n	n	x	n	n	n	x	x	x	x
CC1(OC(=O)c2ccco2)C(=O)C=C2C=C(c3ccsc3)OC=C2C1=O (centres undefined)	n	n	x	x	n	n	x	x	x	x
COC(=O)C1=C(CSc2nc3c(cc2C#N)CN(C)CC3)OC(N)=C(C#N)C1c1ccccc1F (centres undefined)	86	48	n	n	n	100	n	n	x	x
O=c1[nH]c(SCc2ccccc2)nc2[nH]ncc12	n	n	n	n	n	n	x	x	x	x
Cc1c2ccccc2nc2c(F)c(N(C)C)c(F)c(F)c12	114	99	197	117	n	122	120	134	x	+
Cc1ccccc1NS(=O)(=O)c1ccc2c(c1)CCC(=O)N2	x	x	x	n	x	x	x	x	x	x
COC(=O)C1=C(C)OC(N)=C(C#N)C1c1ccccc1F (centres undefined)	n	n	n	n	n	n	x	x	x	x
Cc1c(C)n(C)c2ccc(C(=O)NCCCN3CCCC3)cc12	n	n	x	n	n	n	x	x	x	x
CC(C)C1NC2(C(=O)c3ccccc3C2=O)C2C(=O)N(c3ccc(F)cc3)C(=O)C12 (centres undefined)	80	120	n	50	n	64	n	n	x	n
CC(C)CCNc1c(-c2cccs2)nc2ccccn12	75	46	n	n	n	68	46	69	n	x
COc1ccc(N=Nc2nc3cc(Br)c(Br)cc3n2C)c(OC)c1	+	198	118	163	x	+	176	+	x	128
COC1(OC)N=C(N)C2(C#N)C(c3ccccc3)NC(C)=CC12C#N (centres undefined)	n	n	n	n	n	n	x	x	x	x
N#CC1=C(N)C(C#N)(C#N)[C@H](c2c(F)cccc2F)[C@H]2CC3(CC=C12)OCCO3	58	55	n	n	n	62	35	n	n	x
CCc1nc2c(OCc3cc(Cl)cc(Cl)c3)cccn2c1N(C)C(=O)c1ccc(OC)cc1	x	x	x	n	x	x	x	x	x	x
O=C(N/N=C/c1ccc[nH]1)c1ccc([N+](=O)[O-])cc1	n	57	n	n	n	n	x	x	n	x
CC(C)(C)S(=O)(=O)N1Cc2ccc(CO)cc2[C@@H]1CCO	x	x	x	n	x	x	x	x	x	x
CNc1nnc(Sc2ncccc2[N+](=O)[O-])s1	64	40	n	n	n	62	n	n	n	x
CCOC(=O)c1c(C)nc2c(c1-c1cc(OC)ccc1OC)C(=O)c1ccccc1-2	n	n	n	n	n	n	x	x	x	x
Cc1ccc(C(=O)N/N=C\c2cc3c(cc2Br)OCO3)s1	n	n	n	n	n	n	x	x	x	x
CCCCC1=CC2=C(c3ccco3)C(=O)C(C)(OC(=O)c3ccc(OC)cc3)C(=O)C2=CN1CCCCO (centres undefined)	79	42	n	37	n	89	n	n	x	n
SMILES	Bcl-xL primary	GLD-1 TGE inh	EBV gp42 block	eLon inh	MEX-5 binding	MCL1-BIM inh	Bcl-xL conf	MCL1 BIM confirm	GLD-1 TGE cf	E coli Lon conf
COc1ccc([N+](=O)[O-])cc1CSc1nnc(NC(C)=O)s1	n	n	n	n	n	n	x	x	x	x
Cc1ccc2oc(C(=O)N3CCN(Cc4ncccc4C)CC3)c(C)c2c1	n	n	x	n	n	n	x	x	x	x
O=C(/C=C/c1ccco1)N(c1ccccn1)c1ccccn1	n	n	n	n	n	56.5	n	52.7	x	x
CC(C)(C)c1cc(C(=O)NCCN2CCCC2)cc(C(C)(C)C)c1	n	n	n	n	n	n	x	x	x	x
CC(=O)c1ccc2c(c1)N(CCCN1CCC(CCO)CC1)c1ccccc1S2	n	n	x	n	x	44	n	n	x	x
C[C@@H]1CN([C@@H](C)CO)C(=O)c2cc(NS(=O)(=O)c3ccc(Cl)cc3)ccc2O[C@H]1CN(C)Cc1ccncc1	x	n	x	n	x	x	x	x	x	x
CCOc1cc(C(c2c(O)nc(SC)[nH]c2=O)c2c(O)nc(SC)[nH]c2=O)ccc1O	84	68	x	49	n	97	65	76	x	41
O=C(NNC(=O)c1csc(-c2ccccc2)n1)c1ccccc1	x	x	x	n	x	x	x	x	x	x
CC(=O)C1=C(C)OC(N)=C(C#N)C1c1ccncc1 (centres undefined)	30	n	n	n	n	42	x	x	x	x
CCc1ccc(C2C(C#N)=C(N)C(C#N)(C#N)C3=CCC(C(C)(C)C)CC32)cc1 (centres undefined)	41	41	n	26	n	n	x	x	n	x
CCOC(=O)N1CCN(C2=Nc3cccc4cccc2c34)CC1	39	49	n	n	u	n	x	x	n	x
O=C(O)c1ccc(/C=C/C(=O)c2ccc3c(c2)OCCCO3)cc1	n	n	x	n	n	n	x	x	x	x
CC(C)(C)N1C(=O)c2ccc(C(=O)O)cc2C1=O	n	n	n	n	n	n	x	x	x	x
O=c1[nH]cc(COCC(F)CCl)c(=O)[nH]1 (centres undefined)	n	n	n	n	n	n	x	x	x	x
CCCC(=Nc1ccc(N)cc1)C1=C(O)C(C(=O)OC)C(C)(C)CC1=O (centres undefined)	44	33	n	n	n	49	x	x	n	x
CCN(CC)S(=O)(=O)c1cccc(C(=O)N/N=C2\CCCC(=O)C2)c1	41	114	n	87	n	56	n	n	x	n
CCC1(c2ccccc2)NC(=O)N(CC(=O)Nc2ccc(OC)nc2)C1=O (centres undefined)	167	124	x	112	u	+	168	+	x	105
O=C(O)c1ccc2c(c1)C(=O)/C(=C/c1ccccc1)C2=O	77	46	n	n	n	92	45	66	n	x

Bioassay records (PubChem BioAssay)
